tim10-1 inh: growth inhibitors of tim10-1 mutant yeast, primary screen, luminescence, uHTS. S. cerevisiae tim10-1 ts strain growth, BacTiter-Glo, 24 h. inhibition, % at 20 µM. actives 2.2% (n = 330,000);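 active = inhibition of at least 40%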;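 note: mutant grown at 25 °C; 0% = DMSO wells with yeast and 100% = wells holding no yeast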
TIM10 inh: growth inhibitors of isogenic TIM10 control yeast, primary screen, counter-screen for tim10-1 yeast inhibitor project, luminescence, uHTS | S. cerevisiae TIM10 strain growth, BacTiter-Glo luminescence, 24 h | inhibition, % at 10 µM | actives 1.4% (n = 330,000);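 active = inhibition of 40% or more at the single tested concentration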;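 note: wild-type TIM10 isogenic control strain grown at permissive 25 °C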
NLRP3 yeast inh: NALP3 inflammasome inhibitors in reconstituted yeast, primary screen, luminescence, uHTS. Yeast reconstituted NLRP3/ASC/caspase-1, beta-gal luminescence, 24 h. inhibition, % at 10 µM. actives 0.39% (n = 330,000);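 active = inhibition of 50% or more; inactive = inhibition below 50%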;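 note: plate controls were induced DMSO wells for no effect and uninduced yeast grown without galactose for full effect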
tim23-1 inh: growth inhibitors of tim23-1 mutant yeast, primary screen, luminescence, uHTS. S. cerevisiae tim23-1 growth, BacTiter-Glo luminescence, 24 h. inhibition, % at 20 µM. actives 1.3% (n = 330,000). AID 463212, 2010;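 active = growth inhibition of the mutant yeast at or above 50%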;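 note: temperature-sensitive mutant grown at 25 °C; plate controls were DMSO-treated mutant yeast for no effect and medium wells lacking yeast for full effect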
NALP1 yeast inh: NALP1 inflammasome inhibitors in reconstituted yeast, colorimetric, S. cerevisiae, triplicate retest | S. cerevisiae NALP1/ASC/caspase-1 growth, X-gal OD620, 72 h | AID 2071, 2009 | inhibition, % at 10 µM | actives 0.61% (n = 280,000); in the data active = inhibition mostly above about 24%, no sharp cut-off; inactive = mostly below about 32%
tim10-1 confirm: growth inhibitors of tim10-1 mutant yeast, confirmation, single concentration, luminescence, S. cerevisiae | shares compounds with tim10-1 inh | inhibition, % at 20 µM | AID 463213, 2010 | actives 56% (n = 7,400) | S. cerevisiae tim10-1 ts strain growth, BacTiter-Glo, 24 h;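 active = inhibition of yeast growth at or above a set limit in either of two repeat tests at 20 µM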;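 note: tim10-1 mutant grown at permissive 25 °C to find synthetic lethal compounds; 0% = DMSO yeast wells and 100% = medium wells without yeast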
The depositor's hits bear a star; . = not tested or not shown. A selection: hits, their analogues and other compounds. The true share with any hit is near 4%.

SMILES	tim10-1 inh	TIM10 inh	NLRP3 yeast inh	tim23-1 inh	NALP1 yeast inh	tim10-1 confirm
Cc1ccc(SC2=C(Sc3ccc(C)cc3)C(=O)c3ccccc3C2=O)cc1	43*	24	33	33	17	24
Cc1cc(=O)n(-c2ccc3ccccc3n2)[nH]1	54*	13	26	12	8	19
Cc1ccc(-c2nc(NCc3cccnc3)c3ccccc3n2)cc1	46*	11	18	38	15	30
Cc1cc(-c2nnc3n2N=C(c2ccc(-c4ccccc4)cc2)CS3)n[nH]1	32	24	15	46	-2	.
CCC(=O)NC(=S)Nc1cccc(NC(=O)c2ccccc2Cl)c1	45*	30	-7	47	-7	23
N#Cc1nc(-c2ccco2)oc1N1CCc2ccccc2C1	44*	15	23	32	7	27
COc1ccc(CN2CCN(C(=O)c3cccc4ccccc34)CC2)cc1OC	15	4	27	17	5	.
CSc1ncccc1C(=O)Nc1nccs1	-17	5	0	23	13	.
O=C(Nc1ncn[nH]1)c1cc([N+](=O)[O-])ccc1Cl	10	5	17	5	10	.
Cc1coc2c1C(=O)C(=O)c1c-2ccc2c(C)cccc12	51*	9	-1	19	.	8
O=C(CSc1n[nH]c(-c2ccccc2O)n1)N1CCCc2ccccc21	45*	27	-9	31	14	25
O=C(OCC(=O)N1CCC(Cc2ccccc2)CC1)c1cccnc1Cl	5	4	12	16	.	.
CC(Cl)C(=O)NC(=O)NC12CC3CC(CC(C3)C1)C2 (stereo not given)	42*	29	5	45	18	26
O=C(Nc1ccc2c(c1)COC2=O)c1ccc(Cl)c(Cl)c1	9	14	23	6	13	.
COCCCNC1=C(Cl)C(=O)c2ccccc2C1=O	30	27	15	41	9	.
COC(=O)Nc1nc(-c2ccccc2)c(C(=O)c2ccc(Cl)cc2)s1	5	0	10	1	-9	.
Cc1ccc(NC(=O)CSCC(=O)NCCc2ccccc2)c(C)c1	4	3	-9	4	.	.
CC1CCN(c2ccccc2NC(=S)NC(=O)C(C)(C)C)CC1	49*	35	25	44	34	33*
COc1ccc(C2(C(=O)N3CCC(n4nc(-c5ccccc5)oc4=O)CC3)CC2)cc1	41*	14	-4	38	7	15
CCOC(=O)c1ccc(NC(=O)Cn2ncc(Cl)c(Cl)c2=O)cc1	40*	31	10	31	20	18
CCCCc1ccccc1NC(=S)NC1CCCC1	43*	32	26	40	10	12
COc1cc(OC)cc(-c2c(-c3cccs3)c3cc(-c4ccn[nH]4)ccc3n2C)c1	36	7	6	35	.	.
Cc1cc(Cl)ccc1NC(=O)COC(=O)c1c(C)noc1C	-1	-3	20	-6	.	.
CC1CCC2(CC1)C(Nc1cccc(Cl)c1)=NC(=S)N2CC#N (stereo not given)	43*	30	-11	41	24	39*
CCCCC(Sc1nc(N)c(NC(=O)c2ccco2)c(=O)[nH]1)C(=O)O (stereo not given)	6	4	13	14	12	.
SMILES	tim10-1 inh	TIM10 inh	NLRP3 yeast inh	tim23-1 inh	NALP1 yeast inh	tim10-1 confirm
N#Cc1ccc(Cn2ccnc2C(=O)Nc2ccccc2)cc1	57*	26	-72	2	-6	27
O=[N+]([O-])c1ccc2oc(C(O)c3cccc(Cl)c3)cc2c1 (stereo not given)	44*	22	11	47	3	43*
Cc1cnc(C(=O)Nc2ccc(F)c(F)c2)cn1	13	9	11	3	38	.
O=C(Nc1nncs1)c1cc2c(s1)CCC2	-3	5	33	19	-5	.
COc1ccc(NCc2nc3ccccc3n2CCOc2ccc(C)cc2)cc1	50*	17	28	49	22	29
CC1(C)SC(=S)N(NC(=O)Nc2ccccc2)C1N(O)C(=O)Nc1cccc2ccccc12 (stereo not given)	42*	14	9	31	13	24
COC(=O)c1cn(-c2ccc(Cl)cc2)c(=O)c2ccccc12	44*	25	10	39	24	29
COc1ccc(N2CCN(C(=O)COC(=O)Cc3c(F)cccc3Cl)CC2)cc1	45*	16	19	39	.	24
NC(=O)c1nc(C(=O)N2CCN(c3ccccc3)CC2)c2ccccc2n1	-12	2	9	-21	.	.
COc1ncccc1C(=O)NC1CCCc2c1cnn2-c1cc(C)cc(C)c1 (stereo not given)	48*	21	-72	21	-6	8
O=C(Nc1ccc2[nH]ncc2c1)c1ccccc1Cl	2	9	0	3	.	.
CC(C)CN(C(=O)C1CSC2(C)CCC(=O)N12)c1c(N)n(Cc2ccccc2)c(=O)[nH]c1=O (stereo not given)	-4	-2	18	-4	3	.
COc1ccc(NC(=O)CC2C(=O)N(C)C(=S)N2Cc2ccc3c(c2)OCO3)cc1 (stereo not given)	21	11	3	14	34	.
Cc1onc(-c2ccccc2)c1C(=O)Nc1nnc(-c2ccncc2)s1	44*	24	25	31	16	39*
O=C(COc1ccccc1)NCc1nnc2c3ccccc3c(-c3ccccc3)nn12	30	37	17	27	32	.
COCCn1c(-c2ccc(OC)cc2)cnc1SCC(=O)Nc1cccc2ccccc12	45*	-9	-19	26	34	9
COc1ccc(C(C)NC(=O)Cc2cccs2)cc1OC (stereo not given)	19	6	20	12	4	.
O=C(COC(=O)c1ccc(O)cc1O)Nc1ccc(Cl)cn1	-38	-44	17	-23	22	.
O=C1C(NS(=O)(=O)c2ccc(Br)cc2)=C(N2CCCCC2)C(=O)c2ccccc21	50*	15	5	44	-12	14
N/C(=N\OC(=O)CCCOc1ccccc1)c1ccc([N+](=O)[O-])cc1	55*	28	15	23	5	42*
Cc1ccc(C(=O)Nc2nc3ccc(S(C)(=O)=O)cc3s2)o1	44*	26	4	44	-55	38*
COc1ccc(C(=O)NC2CCCCC2)cc1OC1CCN(C(C)C)CC1	-22	-1	13	-17	3	.

Screens as filed in PubChem.
